In PubChem BioAssay (NCATS):
Records with an inconclusive call do not appear. A call without a number means that no potency is given here. Calls of active or inactive are those of the source. Unless noted, calls come from the whole dose curve; as a rule, active = well fitted curve in the direction sought with a large enough effect; inconclusive = small, poorly fitted or top-dose-only effect, or another doubt; inactive = no such curve, though single readings can be large; an effect the other way counts as inactive or inconclusive.

Tests used:
[1] = AP1 Signaling Pathway (AID 357; active = well fitted curve in either direction with a large enough effect, not every such curve was filed as active); settings: ME-180 AP-1-bla reporter, EGF-induced, beta-lactamase ratio, 5 h; at 38 µM (top of the series)
Outline: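 ME-180 cells with beta-lactamase reporter under AP-1 response element, stimulated with EC50 EGF; compounds tested in titration series, 5 h at 37 °C. CCF4 substrate added 2.5 h at room temperature; 460/530 nm emission ratio gave %activity and AC50.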

[2] = target: Cytochrome P450 1A2 (Homo sapiens) (UniProt P05177); experiment: p450-cyp1a2 (AID 410; calls by dose curve)
Sequence of Cytochrome P450 1A2 (Homo sapiens) (P05177 whole entry, looked up): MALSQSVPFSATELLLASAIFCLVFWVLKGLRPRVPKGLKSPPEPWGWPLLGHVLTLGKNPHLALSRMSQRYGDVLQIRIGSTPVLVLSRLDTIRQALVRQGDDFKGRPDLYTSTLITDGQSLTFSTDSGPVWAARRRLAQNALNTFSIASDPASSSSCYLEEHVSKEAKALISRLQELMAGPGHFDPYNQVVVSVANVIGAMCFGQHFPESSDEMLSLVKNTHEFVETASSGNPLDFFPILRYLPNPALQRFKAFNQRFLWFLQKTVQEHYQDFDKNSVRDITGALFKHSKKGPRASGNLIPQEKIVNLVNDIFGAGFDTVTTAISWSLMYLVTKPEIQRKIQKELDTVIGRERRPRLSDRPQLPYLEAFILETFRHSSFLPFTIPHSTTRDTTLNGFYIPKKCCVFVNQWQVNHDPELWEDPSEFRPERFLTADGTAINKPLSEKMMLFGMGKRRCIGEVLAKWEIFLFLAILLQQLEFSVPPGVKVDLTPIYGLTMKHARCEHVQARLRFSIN
Outline: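 Human CYP1A2 (20nM) demethylated Luciferin-ME at its Km (100uM) in 100mM KPO4. After 10 min compound preincubation, NADPH regeneration ran the reaction 60 min at room temperature. Luciferin was read by luminescence, normalized to 57 uM furafylline.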

[3] = Stat Signaling Pathway (AID 446; active = well fitted curve in either direction with a large enough effect, not every such curve was filed as active;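 note: ME-180 cervical cancer cells given 40 pM IL-6 alongside compound; SIE-controlled beta-lactamase reporter measured as 460/530 nm FRET emission ratio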); settings: ME-180 SIE beta-lactamase reporter, IL-6 stimulated, 5 h; at 38 µM (top of the series)
Outline: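 ME-180 SIE-bla cells; overnight plating; cpd + IL-6 40 pM, 5 h, 37 C; LiveBLAzer 2.5 h RT; 460/530 nm emission ratio. Normalized to 300 pM IL-6 and 125 nM JAK inhibitor controls.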

[4] = target: Glucocorticoid receptor (Homo sapiens) (UniProt P04150); experiment: GR-GFP Redistribution (AID 450;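 active = compounds whose dose series gives a full or clear partial fitted curve of increased nuclear translocation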; note: potency is the fitted concentration of half-maximal effect); settings: U2OS GR-GFP nuclear translocation, laser cytometry, 2 h
Sequence of Glucocorticoid receptor (Homo sapiens) (P04150 whole entry, looked up, the tested form may be a part): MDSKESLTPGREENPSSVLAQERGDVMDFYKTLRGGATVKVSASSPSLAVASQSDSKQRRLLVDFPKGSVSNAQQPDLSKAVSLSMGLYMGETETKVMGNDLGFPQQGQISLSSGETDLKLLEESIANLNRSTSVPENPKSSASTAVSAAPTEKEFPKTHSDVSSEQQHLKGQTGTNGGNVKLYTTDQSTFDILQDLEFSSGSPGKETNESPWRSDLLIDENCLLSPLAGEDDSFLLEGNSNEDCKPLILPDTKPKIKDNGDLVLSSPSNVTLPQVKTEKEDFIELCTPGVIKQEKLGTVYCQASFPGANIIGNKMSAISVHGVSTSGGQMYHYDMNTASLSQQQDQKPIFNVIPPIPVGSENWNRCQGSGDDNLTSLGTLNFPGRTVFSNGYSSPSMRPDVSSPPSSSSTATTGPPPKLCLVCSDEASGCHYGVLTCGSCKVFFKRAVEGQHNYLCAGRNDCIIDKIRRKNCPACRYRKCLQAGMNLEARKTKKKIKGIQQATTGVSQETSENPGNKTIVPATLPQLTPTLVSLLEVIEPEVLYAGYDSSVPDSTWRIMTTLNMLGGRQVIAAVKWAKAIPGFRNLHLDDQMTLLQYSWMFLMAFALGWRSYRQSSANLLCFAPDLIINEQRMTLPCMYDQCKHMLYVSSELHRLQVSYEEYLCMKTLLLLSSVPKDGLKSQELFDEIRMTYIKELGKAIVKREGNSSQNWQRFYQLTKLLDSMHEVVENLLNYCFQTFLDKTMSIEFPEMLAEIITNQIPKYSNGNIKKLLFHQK

[5] = target: Glucocorticoid receptor (Homo sapiens) (UniProt P04150); experiment: GR-EFC Redistribution (AID 451; calls by dose curve; note: potency is the fitted concentration of half-maximal effect); settings: CHO-K1 GR-EFC translocation, beta-gal luminescence, 2 h
Outline: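 CHO-K1 cells stably expressing nuclear-localized β-gal enzyme acceptor and GR fused C-terminally to the enzyme donor fragment; ligand-driven nuclear translocation restores β-gal by complementation. Compounds titrated up to 46 uM final, 2 h at 37 °C; luminescence read.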

[6] = target: Mitogen-activated protein kinase 10 (Mus musculus) (UniProt Q61831); experiment: JNK3 AlphaScreen Assay (AID 530; active = well fitted curve in either direction with a large enough effect, not every such curve was filed as active;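 note: kinase came from lysate of stimulated human HepG2 cells; signal reports phosphorylation of biotinylated GST-cJun 1-79 at Ser73 with 10 µM ATP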)
Outline: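 JNK3 came from HepG2 lysates pre-activated with IL-1beta and TNF-alpha and phosphorylated biotinylated GST-cJun (1-79) at 10 uM ATP, pH 7.6, room temperature. Compounds were titrated. AlphaScreen signal used anti-phospho-cJun (Ser73) antibody.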

[7] = target: 3',5'-cyclic-AMP phosphodiesterase 4B (Homo sapiens) (UniProt Q07343); experiment: qHTS Assay for Inhibitors of PDE-IV (AID 607; active = well fitted activation curve with a large enough effect in the main read-out, with a control signal flat, not every such curve was filed as active)
Sequence of 3',5'-cyclic-AMP phosphodiesterase 4B (Homo sapiens) (Q07343 whole entry, looked up): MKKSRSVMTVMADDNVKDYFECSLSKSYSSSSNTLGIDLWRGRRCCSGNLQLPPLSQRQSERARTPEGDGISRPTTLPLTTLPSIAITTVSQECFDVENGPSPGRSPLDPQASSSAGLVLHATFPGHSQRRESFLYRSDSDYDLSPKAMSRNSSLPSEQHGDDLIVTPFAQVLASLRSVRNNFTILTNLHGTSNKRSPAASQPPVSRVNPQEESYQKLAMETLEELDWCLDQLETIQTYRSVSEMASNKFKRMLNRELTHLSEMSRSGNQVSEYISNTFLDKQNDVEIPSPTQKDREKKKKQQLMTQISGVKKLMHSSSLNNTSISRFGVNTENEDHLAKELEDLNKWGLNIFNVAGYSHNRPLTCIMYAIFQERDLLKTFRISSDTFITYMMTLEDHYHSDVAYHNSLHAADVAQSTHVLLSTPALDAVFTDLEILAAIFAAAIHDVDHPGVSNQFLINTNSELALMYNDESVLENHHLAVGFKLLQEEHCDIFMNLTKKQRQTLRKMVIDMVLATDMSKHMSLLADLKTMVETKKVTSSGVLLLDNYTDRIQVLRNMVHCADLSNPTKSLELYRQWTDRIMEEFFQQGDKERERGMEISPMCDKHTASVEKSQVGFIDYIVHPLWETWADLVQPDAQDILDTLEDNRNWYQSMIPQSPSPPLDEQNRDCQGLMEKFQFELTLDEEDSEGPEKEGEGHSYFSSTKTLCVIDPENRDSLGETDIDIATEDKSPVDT
Outline: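 ACTOne HEK293 cells carry a modified cAMP-gated CNG channel and express endogenous PDE4; plated 1000 cells/well, compounds up to 22.9 uM final. Membrane-potential dye fluorescence (ex 535/em 590) was read; parental cells received 10 uM forskolin + 100 uM RO 20-1724.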

[8] = target: Guanine nucleotide-binding protein G(i) subunit alpha-1 (Homo sapiens) (UniProt P63096); experiment: qHTS Assay for Inhibitors of RGS12 GoLoco Motif Activity (Green Fluorophore) (AID 879);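 note: negative values mean loss of peptide binding seen as reduced polarization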
Outline: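 Fluorescence polarization assay: 50 nM Gαi1 with 10 nM FITC-labeled RGS12 GoLoco peptide in 10 mM Tris pH 7.5, 150 mM NaCl, 0.1 mM GDP, 0.05% NP40, 10 min at room temperature with compound.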

[9] = target: Cytochrome P450 2C9 (Homo sapiens) (UniProt P11712); experiment: qHTS Assay for Inhibitors and Substrates of Cytochrome P450 2C9 (AID 883); note: potency is the fitted concentration of half-maximal effect; nearly all actives have a fitted effect of over 60% in size
Outline: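 CYP2C9 deoxyluciferin hydroxylation, 37C, 60 min with NADPH regeneration; 10nM enzyme, 100uM Luciferin-H (KM). Glo detection reagent stopped reaction; luminescence normalized to sulphaphenazole (57uM) full inhibition.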

[10] = target: Cytochrome P450 3A4 (Homo sapiens) (UniProt P08684); experiment: qHTS Assay for Inhibitors and Substrates of Cytochrome P450 3A4 (AID 884); note: potency is the fitted concentration of half-maximal effect; nearly all actives have a fitted effect of over 50% in size
Sequence of Cytochrome P450 3A4 (Homo sapiens) (P08684 whole entry, looked up): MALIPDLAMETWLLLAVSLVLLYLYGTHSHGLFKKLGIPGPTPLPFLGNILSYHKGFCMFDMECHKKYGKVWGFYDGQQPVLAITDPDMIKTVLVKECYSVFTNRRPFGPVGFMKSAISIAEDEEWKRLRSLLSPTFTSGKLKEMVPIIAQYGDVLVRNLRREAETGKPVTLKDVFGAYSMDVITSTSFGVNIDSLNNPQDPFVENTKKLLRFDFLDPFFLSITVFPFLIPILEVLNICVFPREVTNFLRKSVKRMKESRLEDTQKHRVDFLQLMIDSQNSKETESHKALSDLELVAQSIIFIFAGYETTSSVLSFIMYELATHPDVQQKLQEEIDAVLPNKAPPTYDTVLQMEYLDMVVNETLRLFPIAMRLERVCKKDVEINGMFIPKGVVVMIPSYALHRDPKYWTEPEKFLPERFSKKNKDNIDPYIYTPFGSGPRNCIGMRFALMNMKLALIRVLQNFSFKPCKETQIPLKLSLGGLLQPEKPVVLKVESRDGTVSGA
Outline: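 20 nM human CYP3A4 with 25 uM Luciferin-PPXE (at KM) in 200 mM KPO4, preincubated 10 min with compound; NADPH regeneration started a 60 min RT reaction. Luciferin detected by luminescence, normalized to 57 uM ketoconazole as full inhibition.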

[11] = target: Cytochrome P450 3A4 (Homo sapiens) (UniProt P08684); experiment: qHTS Assay for Activators of Cytochrome P450 3A4 (AID 885); note: nearly all actives have a fitted effect of over 65% in size
Outline: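 20nM CYP3A4 + 25uM Luciferin-PPXE (=KM), 200mM KPO4; cpd 10 min RT; NADPH regen, 60 min RT; stop w/ detection buffer, 20 min; luminescence. Normalized to 57 uM ketoconazole.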

[12] = qHTS Assay for Identification of Small Molecule Agonists for Thrombopoietin (TPO) Signaling Pathway (AID 917)
Outline: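 IL-3-dependent murine pro-B Ba/F3 cells, stably transfected with human TPO receptor and GpIIb-promoter luciferase, are incubated 24 hrs at 37 C with test compound and 26 pM TPO; luciferase signal is read after 10 min at room temperature.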

[13] = target: Muscarinic acetylcholine receptor M1 (Rattus norvegicus) (UniProt P08482); experiment: qHTS Assay for Antagonists of Acetylcholine Muscarinic M1 Receptor: Measurement of IP-One Response (AID 944); note: nearly all actives have a fitted effect of over 75% in size
Outline: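 CHO cells expressing rat M1 receptor, recovered overnight, were pre-incubated 10 min with compound, then stimulated 30 min with carbachol at EC80 (200 nM) in LiCl-containing buffer, pH 7.4. IP1 accumulation was read by HTRF (620/665 nm).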

[14] = target: Pyruvate kinase (Leishmania mexicana) (UniProt Q27686); experiment: qHTS Validation Assay for Inhibitors of Leishmania Mexicana Pyruvate Kinase (AID 945)
Outline: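 Eight-point qHTS titrations; enzyme 0.2 nM LmPYK (E451W mutant); substrates 0.5 mM PEP, 0.1 mM ADP; 7 mM MgCl2; 1 h room temperature; PKLight luminescence normalized to neutral control.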

[15] = target: Pyruvate kinase PKM (Homo sapiens) (UniProt P14618); experiment: qHTS Assay for Activators of Human Muscle Pyruvate Kinase (AID 954; active = well fitted curve in the direction sought with a large enough effect, not every such curve was filed as active)
Outline: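 Luminescence from a luciferase ATP-detection/stop reagent reported PKM2 activity. Reactions contained 0.1 nM purified human enzyme, 0.5 mM PEP, 0.1 mM ADP and 7 mM MgCl2 at pH 7.2, run 1 h at RT.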

[16] = target: Alpha-galactosidase A (Homo sapiens) (UniProt P06280); experiment: Counterscreen for Glucocerebrosidase Inhibitors: qHTS Assay for Human alpha-Galactosidase at pH 4.5 (AID 992)
Outline: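 Enzyme at 2 nM final was combined with compound (0.7 nM to 77 uM) and 80 uM 4-methylumbelliferyl alpha-D-galactopyranoside in 50 mM citric acid, 0.005% Tween-20, pH 4.5. After 20 min at room temperature, fluorescence was read (Ex 365/Em 440 nm); AC50 came from Hill fits.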

[17] = target: alpha-glucosidase (Oryza sativa, rice) (UniProt Q653V4); experiment: Counterscreen for Glucocerebrosidase Inhibitors: qHTS Assay for Rice alpha-Glucosidase at pH 5.0 (AID 997)
Outline: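 Rice alpha-glucosidase (4 nM final) with 400 uM 4-methylumbelliferyl-alpha-D-glucopyranoside in citrate buffer pH 5.0, 20 min at room temperature, stopped at pH 10; fluorescence 365/440 nm, compounds 0.7 nM–77 uM, AC50 from Hill fits.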

[18] = qHTS Assay for Lipid Storage Modulators (AID 1519; calls by dose curve); settings: Drosophila S3 cells, BODIPY lipid droplet/cell ratio, laser cytometry, cells loaded with oleic acid
Outline: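 Cells seeded at 5,000 per well were treated with compounds over a concentration series and loaded with oleic acid (400 uM, as added). Lipid droplet fluorescence (488 nm excitation, 500-530 nm channel) was read by laser-scanning cytometry and normalized to 20 uM Triacsin C.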

[19] = target: DNA dC->dU-editing enzyme APOBEC-3G (Homo sapiens) (UniProt Q9HC16); experiment: qHTS for inhibitors of Vif-A3G interactions: Validation (AID 588379)
Sequence of DNA dC->dU-editing enzyme APOBEC-3G (Homo sapiens) (Q9HC16 whole entry, looked up): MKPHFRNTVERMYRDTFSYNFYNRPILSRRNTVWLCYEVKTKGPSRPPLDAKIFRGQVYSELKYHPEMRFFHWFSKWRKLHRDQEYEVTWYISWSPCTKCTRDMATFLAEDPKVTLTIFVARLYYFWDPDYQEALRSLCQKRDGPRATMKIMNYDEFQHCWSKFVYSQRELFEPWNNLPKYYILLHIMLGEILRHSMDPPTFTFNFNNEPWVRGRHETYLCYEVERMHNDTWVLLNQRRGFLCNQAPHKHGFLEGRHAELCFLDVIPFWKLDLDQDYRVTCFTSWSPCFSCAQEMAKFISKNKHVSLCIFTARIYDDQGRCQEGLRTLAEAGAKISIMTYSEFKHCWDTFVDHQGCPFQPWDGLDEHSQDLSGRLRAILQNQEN
Outline: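 HeLa cells stably expressing Vif and A3G-eYFP, 700 cells/well, incubated overnight at 37 deg C, then exposed to compound overnight at 37 deg C. Inhibition of Vif-mediated degradation read as increased yellow fluorescence (Ex 488/Em 500-530) by laser-scanning cytometry.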

[20] = tested on: Zika virus NS2B-NS3 protease; experiment: Primary screen GU AMC qHTS for Zika virus inhibitors (AID 1347154); note: nearly all actives have a fitted effect of over 70% in size
Outline: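 Unlinked Zika NS2B hydrophilic domain/NS3 protease domain noncovalent complex (25 nM final) in 10 mM Tris-HCl pH 8.0, 0.01% Tween 20, with AMC peptide substrate. Fluorescence (ex 340, em 450 nm) change over 15 min, room temperature; percent inhibition fitted to 4-parameter Hill equation.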

[21] = Primary qHTS for small molecule stabilizers of the endoplasmic reticulum resident proteome: Secreted ER Calcium Modulated Protein (SERCaMP) assay (AID 1508630)
Outline: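 GLuc-SERCaMP-expressing SH-SY5Y cells, pretreated 16 h with compound, are challenged with thapsigargin to empty ER calcium stores; after 4 h, coelenterazine is added directly to the medium and luminescence is imaged.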

[22] = target: Rap guanine nucleotide exchange factor 3 (Homo sapiens) (UniProt O95398); experiment: Confirmatory qHTS for antagonist of cAMP-regulated guanine nucleotide exchange factor 3 (EPAC1) (AID 1645880); note: nearly all actives have a fitted effect of over 55% in size
Sequence of Rap guanine nucleotide exchange factor 3 (Homo sapiens) (O95398 whole entry, looked up): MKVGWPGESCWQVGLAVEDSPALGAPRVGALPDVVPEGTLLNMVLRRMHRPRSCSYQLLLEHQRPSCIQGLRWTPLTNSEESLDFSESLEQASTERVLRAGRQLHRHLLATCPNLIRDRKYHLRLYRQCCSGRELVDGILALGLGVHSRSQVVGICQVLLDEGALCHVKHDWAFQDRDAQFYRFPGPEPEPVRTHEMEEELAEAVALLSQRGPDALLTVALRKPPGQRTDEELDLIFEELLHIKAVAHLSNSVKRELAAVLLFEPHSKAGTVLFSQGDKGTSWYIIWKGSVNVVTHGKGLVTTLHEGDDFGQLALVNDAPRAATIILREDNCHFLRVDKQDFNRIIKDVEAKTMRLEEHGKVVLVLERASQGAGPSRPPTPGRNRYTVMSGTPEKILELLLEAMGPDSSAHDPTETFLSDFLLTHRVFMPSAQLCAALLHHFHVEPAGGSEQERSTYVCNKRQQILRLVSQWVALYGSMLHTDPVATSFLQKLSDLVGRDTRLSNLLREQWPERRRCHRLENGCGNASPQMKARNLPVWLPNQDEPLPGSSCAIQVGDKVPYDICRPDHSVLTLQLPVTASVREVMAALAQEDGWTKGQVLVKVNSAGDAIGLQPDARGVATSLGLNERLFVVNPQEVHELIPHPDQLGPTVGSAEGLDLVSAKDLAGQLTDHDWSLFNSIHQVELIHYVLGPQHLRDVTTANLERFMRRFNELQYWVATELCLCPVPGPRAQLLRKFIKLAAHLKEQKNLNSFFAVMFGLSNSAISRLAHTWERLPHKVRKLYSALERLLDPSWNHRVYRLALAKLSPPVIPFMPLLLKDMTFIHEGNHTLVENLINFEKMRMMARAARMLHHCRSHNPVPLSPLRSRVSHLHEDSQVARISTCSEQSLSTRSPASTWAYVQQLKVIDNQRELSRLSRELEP
Outline: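 Nucleotide exchange uses 100 nM EPAC1, 250 nM RAP1B-BODIPY-GDP and 50 uM GDP, with compounds in a concentration-titration series. After 5 min at room temperature, fluorescence (480 nm ex/540 nm em) is read every 5 min for 30 min. Data are normalized to control ATA and DMSO.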

[23] = target: Rap guanine nucleotide exchange factor 3 (Homo sapiens) (UniProt O95398); experiment: Confirmatory qHTS for agonist of cAMP-regulated guanine nucleotide exchange factor 3 (EPAC1) (AID 1645881);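 note: EPAC1 catalysed release of BODIPY-GDP from Rap1B seen as fluorescence loss; nearly all actives have a fitted effect of over 75% in size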
[24] = target: Rap guanine nucleotide exchange factor 4 (Homo sapiens) (UniProt Q8WZA2); experiment: Confirmatory qHTS for agonist of cAMP-regulated guanine nucleotide exchange factor 4 (EPAC2) (AID 1645884);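 note: nucleotide exchange releases bodipy-GDP from Rap1 and this lowers its fluorescence; nearly all actives have a fitted effect of over 65% in size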
Sequence of Rap guanine nucleotide exchange factor 4 (Homo sapiens) (Q8WZA2 whole entry, looked up): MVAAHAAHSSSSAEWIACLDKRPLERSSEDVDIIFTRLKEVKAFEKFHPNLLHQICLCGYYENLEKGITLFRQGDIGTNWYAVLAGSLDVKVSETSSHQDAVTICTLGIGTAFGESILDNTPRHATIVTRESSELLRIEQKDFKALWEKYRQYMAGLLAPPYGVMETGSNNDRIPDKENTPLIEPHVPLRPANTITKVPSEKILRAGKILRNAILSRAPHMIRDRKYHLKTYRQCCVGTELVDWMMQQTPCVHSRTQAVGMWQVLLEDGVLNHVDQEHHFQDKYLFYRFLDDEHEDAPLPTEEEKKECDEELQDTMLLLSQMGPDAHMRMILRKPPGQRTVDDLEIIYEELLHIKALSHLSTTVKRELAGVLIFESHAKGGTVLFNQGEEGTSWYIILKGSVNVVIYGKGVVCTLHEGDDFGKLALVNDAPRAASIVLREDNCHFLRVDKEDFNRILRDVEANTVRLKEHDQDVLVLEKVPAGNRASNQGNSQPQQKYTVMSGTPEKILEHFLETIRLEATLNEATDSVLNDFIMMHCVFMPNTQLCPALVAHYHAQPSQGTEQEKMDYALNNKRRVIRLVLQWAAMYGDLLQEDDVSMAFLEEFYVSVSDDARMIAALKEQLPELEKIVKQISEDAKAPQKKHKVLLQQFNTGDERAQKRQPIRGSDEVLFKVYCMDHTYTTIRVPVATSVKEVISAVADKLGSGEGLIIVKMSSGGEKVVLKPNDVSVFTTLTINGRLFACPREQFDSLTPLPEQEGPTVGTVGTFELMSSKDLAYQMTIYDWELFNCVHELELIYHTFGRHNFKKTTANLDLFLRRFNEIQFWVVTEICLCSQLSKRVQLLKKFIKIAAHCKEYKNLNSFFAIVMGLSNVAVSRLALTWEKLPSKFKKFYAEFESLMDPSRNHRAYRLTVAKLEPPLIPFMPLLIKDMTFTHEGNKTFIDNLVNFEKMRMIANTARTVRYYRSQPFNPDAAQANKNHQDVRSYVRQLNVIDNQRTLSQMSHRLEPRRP

[25] = target: Rap guanine nucleotide exchange factor 4 (Homo sapiens) (UniProt Q8WZA2); experiment: Confirmatory qHTS for antagonist of cAMP-regulated guanine nucleotide exchange factor 4 (EPAC2) (AID 1645885); note: nearly all actives have a fitted effect of over 25% in size

For `S=C(S)O[C@@H]1C[C@@H]2C[C@H]1[C@@H]1CCC[C@H]21`, the activity change, negative = inhibition [1] was 6.71% (inactive), the Potency [2] was “inactive” and the activity, negative = inhibition [3] was -20.1% (inactive). The Potency [4] was > 46 µM (inactive), the Potency [5] was > 46 µM (inactive) and the Potency [6] was “inactive”. The Potency [7] was “inactive”, the outcome [8] was “inactive” and the Potency [9] was 3.98 µM (active). For the same compound, the Potency [10] was 3.98 µM (active), the Potency [11] was “inactive” and the Potency [12] was “inactive”. For the same compound, the Potency [13] was “inactive”, the Potency [14] was “inactive” and the outcome [15] was “inactive”. The outcome [16] was “inactive”, the outcome [17] was “inactive” and the activity change, negative = inhibition ([18]; at 57.5 µM (top of the series)) was -0.164% (inactive). For the same compound, the max response ([18]; measured here: cell count channel max response) was 8.79%, the max response ([18]; measured here: lipid channel max response) was 9.53% and the Potency [19] was “inactive”. The Potency [20] was “inactive”, the Potency [21] was “inactive” and the Potency [22] was “inactive”. The outcome [23] was “inactive”, the outcome [24] was “inactive” and the Potency [25] was “inactive”.
